Measured values: PubChem BioAssay (EPA / NIEHS)
The source holds several records for some structures; these can differ, active in one and inactive in another. The source made the active and inactive calls. The calls were made as follows: active = hit-call score of the fitted dose curve at least 0.9, where 1 is the maximum; inactive = score below 0.9.

Columns and labels:
[1] = APR_HepG2_CellLoss_72hr: Apredica 72-hour HepG2 Assay for Cell Loss (AID 2282915); settings: high-content imaging
In short: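 Cell number comes from Hoechst 33342-labelled nuclei, imaged at 20x after 3.7% formaldehyde fixation. Dosing was 0.39–200 uM, ten concentrations in duplicate, 0.5% DMSO final, for 72 h. Bidirectional fit relative to DMSO baseline.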

[2] = APR_HepG2_P-H2AX_72hr: Apredica 72-hour HepG2 Assay for H2AX Phosphorylation (AID 2282916); settings: imaging, actives raise or lower the signal;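 also: phospho-histone H2A.x immunostain intensity per cell marking DNA damage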
In short: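 Phospho-histone H2A.x immunofluorescence, multiplexed with Hoechst and c-Jun, quantified by high-content imaging. Compounds applied to HepG2 for 72 h across ten concentrations (0.39–200 uM, 0.5% DMSO), in duplicate; DMSO baseline.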

[3] = APR_HepG2_MitoMembPot_72hr: Apredica 72-hour HepG2 Assay for Mitochondrial Membrane Potential (AID 2282917); settings: imaging, actives raise or lower the signal
In short: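 Membrane potential read by MitoTracker Red CMXRos (250 nM, 30 min, pre-fixation) fluorescence imaging of HepG2 after 72 hr exposure. Ten concentrations, 0.39–200 uM, duplicate wells, 0.5% DMSO; fitted in both directions against DMSO baseline.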

[4] = APR_HepG2_MicrotubuleCSK_72hr: Apredica 72-hour HepG2 Assay for Microtubule CSK Stabilty (AID 2282919); settings: HepG2 microtubule cytoskeleton, high-content imaging, actives raise or lower the signal
In short: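 High-content imaging of alpha-tubulin staining in fixed HepG2 cells after 72 hr treatment with ten concentrations from 0.39 to 200 uM (0.5% DMSO). Fitting was bidirectional against DMSO; taxol served as positive control.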

[5] = APR_HepG2_P-H2AX_24hr: Apredica 24-hour HepG2 Assay for H2AX Phosphorylation (AID 2282920); settings: high-content imaging, actives raise or lower the signal
In short: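 HepG2, 24 hr, cpd 0.39–200 uM (10 conc, duplicate), DMSO 0.5% v/v final. Fix 3.7% formaldehyde, Triton X-100 permeabilize, anti-phospho-H2A.x 1:200 + Hoechst 2 ug/mL. Imaged, bidirectional fit vs DMSO.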

[6] = APR_HepG2_StressKinase_72hr: Apredica 72-hour HepG2 Assay for Stress Kinase (AID 2282921); settings: HepG2 stress kinase (phospho-c-Jun) imaging, actives raise or lower the signal
In short: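 Stress kinase signal is phospho-c-Jun immunofluorescence (1:500 primary, Cy3 secondary) in fixed, permeabilized human HepG2 cells imaged at 20x. Exposure lasted 72 hr over ten concentrations from 0.39 to 200 uM, 0.5% DMSO, in duplicate. Bidirectional fit versus DMSO.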

[7] = APR_HepG2_StressKinase_24hr: Apredica 24-hour HepG2 Assay for Stress Kinase (AID 2282922); settings: HepG2 stress kinase (phospho-c-Jun) imaging, actives raise or lower the signal
In short: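 High-content imaging of phospho-c-Jun immunofluorescence in fixed, permeabilized HepG2 cells after 24 h dosing. Ten concentrations, 0.39 to 200 uM, run in duplicate at 0.5% v/v DMSO; gain or loss of signal versus DMSO.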

[8] = APR_HepG2_p53Act_72hr: Apredica 72-hour HepG2 Assay for p53 Activation (AID 2282923); settings: high-content imaging, actives raise or lower the signal;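 also: average cellular p53 protein immunofluorescence intensity in HepG2 cells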
In short: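 After 72 h with compound (ten points, 0.39 to 200 uM, final DMSO 0.5% v/v), fixed HepG2 cells were labelled with sheep anti-p53 and Hoechst 33342 and imaged; gain or loss versus DMSO scored.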

[9] = APR_HepG2_MitoMass_72hr: Apredica 72-hour HepG2 Assay for Mitochondrial Mass (AID 2282924); settings: high-content imaging, actives raise or lower the signal;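 also: MitoTracker Red CMXRos stain intensity per cell imaged as mitochondrial mass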
In short: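 Readout is imaged MitoTracker Red (250 nM, 30 min, pre-fixation) signal, fitted bidirectionally against DMSO baseline. Human HepG2 liver cells received compound 0.39–200 uM in duplicate for 72 hr, final DMSO 0.5%.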

[10] = APR_HepG2_NuclearSize_72hr: Apredica 72-hour HepG2 Assay for Nuclear Size (AID 2282925); settings: high-content imaging, actives raise or lower the signal
In short: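 Nuclear size was read by high-content imaging of Hoechst 33342 stain after formaldehyde fixation. Compounds ran 72 h on HepG2 at 0.39 to 200 uM, with final DMSO 0.5% v/v. Curves fitted both directions relative to DMSO control.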

[11] = target: CCAAT/enhancer-binding protein beta (Homo sapiens) (UniProt P17676); assay: ATG_C_EBP_CIS: Attagene CIS-FACTORIAL HepG2 Assay for human CCAAT/Enhancer Binding Protein (C/EBP) beta (AID 2282927); settings: HepG2 Attagene cis-factorial transcription factor reporter; actives raise or lower the signal
Sequence of CCAAT/enhancer-binding protein beta (Homo sapiens) (P17676 whole entry, looked up): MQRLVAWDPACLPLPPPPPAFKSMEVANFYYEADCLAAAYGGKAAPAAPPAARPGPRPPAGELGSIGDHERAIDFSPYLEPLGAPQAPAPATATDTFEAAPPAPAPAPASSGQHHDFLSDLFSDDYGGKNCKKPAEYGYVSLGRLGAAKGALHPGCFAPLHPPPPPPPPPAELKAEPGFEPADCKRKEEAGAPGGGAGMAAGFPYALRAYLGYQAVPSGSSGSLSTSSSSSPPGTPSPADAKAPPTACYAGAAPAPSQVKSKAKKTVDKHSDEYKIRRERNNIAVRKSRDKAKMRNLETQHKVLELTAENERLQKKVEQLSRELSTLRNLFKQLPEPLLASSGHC
In short: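 Endogenous transcription factor activity in human liver HepG2 cells is inferred from induction of a CEBPB-linked reporter mRNA. Exposure lasts 24 h; activity is fitted in both directions relative to DMSO.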

[12] = ATG_CMV_CIS: Attagene CIS-FACTORIAL HepG2 Assay for human CMV (Internal Marker) (AID 2282928); settings: HepG2 CMV promoter reporter, transcription factor profiling; actives raise or lower the signal;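 also: endpoint acts as a background internal control marker rather than a target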
In short: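 Reporter transcripts from transfected HepG2 cells are isolated after 24 h of chemical dosing, reverse-transcribed and amplified. Fragments labeled with 6-FAM are cut with HpaI and quantified by capillary electrophoresis; DMSO defines baseline.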

[13] = ATG_DR4_LXR_CIS: Attagene CIS-FACTORIAL HepG2 Assay for human Liver X Receptor (LXR), DR4 submotif (AID 2282929); settings: HepG2 Attagene DR4 cis-reporter, mRNA transcription; actives raise or lower the signal
In short: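 Readout: reporter transcript fluorescence after RT-PCR and capillary electrophoresis, fitted bidirectionally against DMSO controls. Human HepG2 liver cells carried transiently transfected multiplexed reporter constructs; endogenous transcription factor activity measured 24 h post-dosing.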

[14] = ATG_AP_2_CIS: Attagene CIS-FACTORIAL HepG2 Assay for human Activator Protein 2 (AP-2) (AID 2282932); settings: HepG2 AP-2 cis-reporter, Attagene transcription factor profiling; actives raise or lower the signal
In short: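 Endogenous transcription factor activity is reported through transfected multiplex reporter constructs in HepG2, after 24 h of compound exposure. Transcripts were quantified by RT-PCR and capillary electrophoresis of fluorescent fragments. Bidirectional fit against DMSO.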

[15] = ATG_BRE_CIS: Attagene CIS-FACTORIAL HepG2 Assay for human Bone Morphogenetic Protein (BMP) Response Element (BRE) (AID 2282933); settings: HepG2 BMP response element reporter, Attagene transcription factor profiling; actives raise or lower the signal
In short: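 HepG2 cells transiently transfected with CIS reporter units (endogenous TF activity, BMP response element), dosed 24 h. Reporter mRNA quantified by RT-PCR, fluorescent labelling and capillary electrophoresis; bidirectional fit vs DMSO baseline.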

[16] = target: Retinoic acid receptor alpha (Homo sapiens) (UniProt P10276); assay: ATG_DR5_RAR_CIS: Attagene CIS-FACTORIAL HepG2 Assay for human Retinoic Acid Receptor Alpha (RARE), DR5 submotif (AID 2282934); settings: HepG2 Attagene cis-factorial RARE DR5 reporter, mRNA; actives raise or lower the signal
Sequence of Retinoic acid receptor alpha (Homo sapiens) (P10276 whole entry, looked up): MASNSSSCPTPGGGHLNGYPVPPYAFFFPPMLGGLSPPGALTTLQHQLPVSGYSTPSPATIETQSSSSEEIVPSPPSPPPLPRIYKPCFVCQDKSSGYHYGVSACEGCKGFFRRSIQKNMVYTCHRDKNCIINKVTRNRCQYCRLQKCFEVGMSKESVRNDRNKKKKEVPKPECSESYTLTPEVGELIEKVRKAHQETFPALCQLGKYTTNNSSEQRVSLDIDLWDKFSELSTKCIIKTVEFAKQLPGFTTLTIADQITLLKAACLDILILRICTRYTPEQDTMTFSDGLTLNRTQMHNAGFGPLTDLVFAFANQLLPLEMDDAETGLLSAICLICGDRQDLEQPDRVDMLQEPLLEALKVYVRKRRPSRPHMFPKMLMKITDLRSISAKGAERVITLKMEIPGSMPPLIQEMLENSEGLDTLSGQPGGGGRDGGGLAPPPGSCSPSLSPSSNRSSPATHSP
In short: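 Transient MRTU transfection of HepG2; 24 h compound treatment; TriZol RNA, oligo(dT) RT, PCR, FAM labelling, capillary electrophoresis. Bidirectional fit vs DMSO. Endogenous TF activity at DR5 RARE.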

[17] = ATG_CRE_CIS: Attagene CIS-FACTORIAL HepG2 Assay for human cAMP Responsive Element (CRE) binding protein 3 (AID 2282926); settings: HepG2 CRE cis-reporter, Attagene multiplexed mRNA; actives raise or lower the signal
In short: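 Assay format: transient reporter transfection of HepG2, 24 h treatment, total RNA isolation with DNase I step. Reporter abundance read by fluorescence after PCR and capillary separation; DMSO-normalised gain or loss fitting.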

[18] = target: Aryl hydrocarbon receptor (Homo sapiens) (UniProt P35869); assay: ATG_Ahr_CIS: Attagene CIS-FACTORIAL HepG2 Assay for human Aryl Hydrocarbon Receptor (Ahr) (AID 2282930); settings: HepG2 AhR cis-factorial reporter transcription; actives raise or lower the signal
Sequence of Aryl hydrocarbon receptor (Homo sapiens) (P35869 whole entry, looked up): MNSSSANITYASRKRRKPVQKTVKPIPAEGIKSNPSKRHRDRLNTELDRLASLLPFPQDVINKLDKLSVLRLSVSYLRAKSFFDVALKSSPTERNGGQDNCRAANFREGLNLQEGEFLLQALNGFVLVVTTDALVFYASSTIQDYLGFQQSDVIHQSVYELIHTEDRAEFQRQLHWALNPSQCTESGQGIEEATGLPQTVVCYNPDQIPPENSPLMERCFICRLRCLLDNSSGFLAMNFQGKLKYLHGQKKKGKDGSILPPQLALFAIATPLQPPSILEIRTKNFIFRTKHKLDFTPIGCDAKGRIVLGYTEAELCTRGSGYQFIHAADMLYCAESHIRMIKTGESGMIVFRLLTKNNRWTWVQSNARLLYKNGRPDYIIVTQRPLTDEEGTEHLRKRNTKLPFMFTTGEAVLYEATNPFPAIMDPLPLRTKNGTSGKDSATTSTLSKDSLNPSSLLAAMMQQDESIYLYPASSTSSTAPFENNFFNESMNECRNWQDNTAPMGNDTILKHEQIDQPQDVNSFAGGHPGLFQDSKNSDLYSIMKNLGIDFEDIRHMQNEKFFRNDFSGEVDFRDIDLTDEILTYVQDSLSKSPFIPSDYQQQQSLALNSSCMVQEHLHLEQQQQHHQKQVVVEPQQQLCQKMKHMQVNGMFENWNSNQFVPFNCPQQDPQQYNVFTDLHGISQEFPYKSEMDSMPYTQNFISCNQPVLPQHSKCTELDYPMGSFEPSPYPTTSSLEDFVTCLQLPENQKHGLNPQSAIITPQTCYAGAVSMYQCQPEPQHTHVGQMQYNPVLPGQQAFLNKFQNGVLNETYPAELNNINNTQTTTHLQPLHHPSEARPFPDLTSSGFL
In short: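 Transient MRTU transfection of HepG2 → 24 h compound exposure → total RNA, oligo(dT) RT → PCR, 6-FAM extension, HpaI cut → CE fluorescence. DMSO = baseline; bidirectional curve fit.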

[19] = ATG_AP_1_CIS: Attagene CIS-FACTORIAL HepG2 Assay for human Activator Protein 1 (AP-1) (AID 2282931); settings: HepG2 Attagene cis-factorial AP-1 reporter mRNA; actives raise or lower the signal
In short: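 Reporter transcripts were measured 24 h after dosing by RT-PCR and capillary electrophoresis of fluorescent fragments. Cells: HepG2 carrying transfected cis-regulated reporter constructs reading endogenous factor activity. Gain or loss fitted against DMSO.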

SMILES | outcome [1] | outcome [2] | outcome [3] | outcome [4] | outcome [5] | outcome [6] | outcome [7] | outcome [8] | outcome [9] | outcome [10] | outcome [11] | outcome [12] | outcome [13] | outcome [14] | outcome [15] | outcome [16] | outcome [17] | AC50 [11] | outcome [18] | outcome [19]
CCNc1nc(N)nc(Cl)n1 | inactive | inactive | inactive | inactive | inactive | inactive | inactive | inactive | inactive | inactive | inactive | inactive | inactive | inactive | inactive | inactive |  |  |  | 
CCOC(=O)c1ccc(O)cc1 | inactive | inactive | inactive | inactive | inactive |  | inactive | inactive | inactive | inactive | inactive | inactive | inactive | inactive |  | inactive | inactive | 100 µM (active) | inactive | inactive
CCCOC(=O)c1ccc(C(=O)OCCC)nc1 | inactive | inactive | inactive | inactive | inactive |  | inactive | inactive | inactive | inactive | inactive | inactive | inactive | inactive | inactive | inactive | inactive |  | inactive | 
